Results: paper PMC7862700, “An all-to-all approach to the identification of sequence-specific readers for epigenetic DNA modifications on cytosine”

Tests used:
Assay in all cases: DAPPL (digital affinity profiling via proximity ligation, sequencing); 10 mM Tris-HCl pH 7.5, 50 mM NaCl, 1 mM DTT, 4% glycerol, room temperature, 30 min; GST-TFs on glutathione beads, 16-mer random dsDNA library, 0.1% formaldehyde crosslink after washing; high values mean tight binding
Settings in all cases: protein: recombinant; tags: N-terminal GST; dsDNA, one strand shown
FEV = molecular target: T1, FEV (Homo sapiens, UniProt Q99581 1-238)
T1 sequence: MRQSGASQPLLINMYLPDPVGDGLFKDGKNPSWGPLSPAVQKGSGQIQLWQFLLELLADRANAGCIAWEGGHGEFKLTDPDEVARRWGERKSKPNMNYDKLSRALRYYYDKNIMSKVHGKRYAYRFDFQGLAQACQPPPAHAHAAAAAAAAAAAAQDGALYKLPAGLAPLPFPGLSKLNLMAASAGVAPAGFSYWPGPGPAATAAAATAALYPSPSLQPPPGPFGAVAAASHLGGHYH
How it was run: (§1)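 The binding signal reported is, for every hexamer, its read frequency for a factor over its read frequency for the tag-only sample. Reads came from pools of yeast-expressed, GST-fused human transcription factors on glutathione beads, barcoded with DNA and mixed with that sample, which were incubated with 200 nmole of a random double-stranded 16-mer DNA library in Tris/NaCl/DTT/glycerol buffer at room temperature for 30 min. After washing, the pools were crosslinked with 0.1% formaldehyde, proximity-ligated with BsaI/T4 ligase for 1 h at 37 °C, PCR-amplified and sequenced on an Illumina NextSeq500.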

CRX = CRX (Homo sapiens, UniProt O43186 1-299)
CRX, sequence (O43186 whole entry): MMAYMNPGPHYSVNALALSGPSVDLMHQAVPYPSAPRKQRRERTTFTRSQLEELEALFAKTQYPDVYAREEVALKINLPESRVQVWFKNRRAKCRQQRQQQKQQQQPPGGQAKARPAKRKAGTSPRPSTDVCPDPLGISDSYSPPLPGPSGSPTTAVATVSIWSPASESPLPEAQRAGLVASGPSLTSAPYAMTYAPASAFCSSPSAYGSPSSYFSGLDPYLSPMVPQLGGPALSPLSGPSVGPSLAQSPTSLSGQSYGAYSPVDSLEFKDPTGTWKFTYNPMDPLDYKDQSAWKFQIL
How it was run: as §1

SPDEF = molecular target: T2, SPDEF (Homo sapiens, UniProt O95238 1-335)
T2 sequence: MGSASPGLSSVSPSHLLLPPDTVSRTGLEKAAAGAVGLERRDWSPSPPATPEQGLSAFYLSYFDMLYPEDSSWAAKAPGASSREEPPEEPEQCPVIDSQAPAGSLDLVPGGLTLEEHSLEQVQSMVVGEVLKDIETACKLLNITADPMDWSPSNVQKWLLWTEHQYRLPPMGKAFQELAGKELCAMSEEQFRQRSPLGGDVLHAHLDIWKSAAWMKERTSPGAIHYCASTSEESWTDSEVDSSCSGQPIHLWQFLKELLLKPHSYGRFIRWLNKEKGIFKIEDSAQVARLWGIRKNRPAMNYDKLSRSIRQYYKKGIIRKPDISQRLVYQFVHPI
How it was run: as §1

SPI1 = SPI1 (Homo sapiens, UniProt P17947 1-270)
How it was run: as §1

ERG = molecular target: T3, ERG (Homo sapiens, UniProt P11308 1-479)
T3 sequence: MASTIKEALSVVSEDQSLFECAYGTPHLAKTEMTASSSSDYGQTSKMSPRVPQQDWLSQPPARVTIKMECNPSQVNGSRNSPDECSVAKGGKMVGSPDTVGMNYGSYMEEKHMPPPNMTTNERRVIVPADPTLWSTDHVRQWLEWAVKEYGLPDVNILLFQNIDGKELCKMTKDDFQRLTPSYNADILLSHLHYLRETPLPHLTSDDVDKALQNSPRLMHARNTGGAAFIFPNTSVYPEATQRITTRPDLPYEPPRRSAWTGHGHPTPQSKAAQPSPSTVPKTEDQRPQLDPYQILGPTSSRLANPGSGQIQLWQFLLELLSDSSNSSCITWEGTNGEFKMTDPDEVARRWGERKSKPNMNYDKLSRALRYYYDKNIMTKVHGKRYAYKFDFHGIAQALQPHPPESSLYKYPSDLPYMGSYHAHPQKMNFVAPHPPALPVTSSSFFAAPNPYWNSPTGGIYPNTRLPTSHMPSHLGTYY
How it was run: as §1

ELF5 = molecular target: T4, ELF5 (Homo sapiens, UniProt Q9UKW6-2 1-255)
T4 sequence: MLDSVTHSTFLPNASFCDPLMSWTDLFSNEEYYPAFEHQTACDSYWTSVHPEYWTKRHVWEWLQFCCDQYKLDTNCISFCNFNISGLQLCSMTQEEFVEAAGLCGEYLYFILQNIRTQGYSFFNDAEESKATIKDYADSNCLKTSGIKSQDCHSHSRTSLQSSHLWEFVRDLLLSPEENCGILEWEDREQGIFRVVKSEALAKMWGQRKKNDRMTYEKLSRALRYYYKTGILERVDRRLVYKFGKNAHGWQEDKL
How it was run: as §1

TTGGAT
binding signal (FEV): 1 fold enrichment (6-mer frequency, TF over GST control)
binding signal (CRX): 1.39 fold enrichment (6-mer frequency, TF over GST control)
binding signal (SPDEF): 1.13 fold enrichment (6-mer frequency, TF over GST control)

CACCTA
binding signal (SPI1): 1.03 fold enrichment (6-mer frequency, TF over GST control)

ATGGGG
binding signal (ERG): 1.07 fold enrichment (6-mer frequency, TF over GST control)
binding signal (SPI1): 1.11 fold enrichment (6-mer frequency, TF over GST control)
binding signal (FEV): 1.05 fold enrichment (6-mer frequency, TF over GST control)
binding signal (CRX): 1.03 fold enrichment (6-mer frequency, TF over GST control)
binding signal (ELF5): 1.1 fold enrichment (6-mer frequency, TF over GST control)

GGTAAC
binding signal (ERG): 1.01 fold enrichment (6-mer frequency, TF over GST control)
binding signal (SPI1): 1.02 fold enrichment (6-mer frequency, TF over GST control)
binding signal (FEV): 1.05 fold enrichment (6-mer frequency, TF over GST control)
binding signal (ELF5): 1.02 fold enrichment (6-mer frequency, TF over GST control)

CGCTAA
binding signal (CRX): 1.34 fold enrichment (6-mer frequency, TF over GST control)

GATTAA
binding signal (FEV): 1.02 fold enrichment (6-mer frequency, TF over GST control)
binding signal (CRX): 4.96 fold enrichment (6-mer frequency, TF over GST control)
binding signal (SPDEF): 1.08 fold enrichment (6-mer frequency, TF over GST control)

CGTTGC
binding signal (ERG): 1.06 fold enrichment (6-mer frequency, TF over GST control)
binding signal (FEV): 1.11 fold enrichment (6-mer frequency, TF over GST control)
binding signal (SPDEF): 1.18 fold enrichment (6-mer frequency, TF over GST control)
binding signal (ELF5): 1.03 fold enrichment (6-mer frequency, TF over GST control)

CGCAAC
binding signal (ERG): 1.03 fold enrichment (6-mer frequency, TF over GST control)
binding signal (FEV): 1.07 fold enrichment (6-mer frequency, TF over GST control)
binding signal (SPDEF): 1.03 fold enrichment (6-mer frequency, TF over GST control)
binding signal (ELF5): 1.01 fold enrichment (6-mer frequency, TF over GST control)

TGGTTG
binding signal (ERG): 1.01 fold enrichment (6-mer frequency, TF over GST control)
binding signal (SPI1): 1.06 fold enrichment (6-mer frequency, TF over GST control)
binding signal (ELF5): 1 fold enrichment (6-mer frequency, TF over GST control)

TAAGTC
binding signal (CRX): 1.79 fold enrichment (6-mer frequency, TF over GST control)
binding signal (SPDEF): 1.01 fold enrichment (6-mer frequency, TF over GST control)

GATGGG
binding signal (SPDEF): 1.08 fold enrichment (6-mer frequency, TF over GST control)

TCGCGT
binding signal (SPI1): 1 fold enrichment (6-mer frequency, TF over GST control)

ACCACG
binding signal (ERG): 1.06 fold enrichment (6-mer frequency, TF over GST control)
binding signal (SPI1): 1.01 fold enrichment (6-mer frequency, TF over GST control)
binding signal (FEV): 1.05 fold enrichment (6-mer frequency, TF over GST control)
binding signal (SPDEF): 1.06 fold enrichment (6-mer frequency, TF over GST control)
binding signal (ELF5): 1.02 fold enrichment (6-mer frequency, TF over GST control)

GGTTCT
binding signal (SPDEF): 1.01 fold enrichment (6-mer frequency, TF over GST control)
binding signal (ELF5): 1.01 fold enrichment (6-mer frequency, TF over GST control)

GATCCA
binding signal (ERG): 1.03 fold enrichment (6-mer frequency, TF over GST control)
binding signal (FEV): 1.07 fold enrichment (6-mer frequency, TF over GST control)
binding signal (CRX): 1.23 fold enrichment (6-mer frequency, TF over GST control)
binding signal (SPDEF): 1.17 fold enrichment (6-mer frequency, TF over GST control)
binding signal (ELF5): 1.03 fold enrichment (6-mer frequency, TF over GST control)

CATTGC
binding signal (ERG): 1.11 fold enrichment (6-mer frequency, TF over GST control)
binding signal (SPI1): 1.05 fold enrichment (6-mer frequency, TF over GST control)
binding signal (FEV): 1.04 fold enrichment (6-mer frequency, TF over GST control)

ACCCCT
binding signal (ERG): 1.01 fold enrichment (6-mer frequency, TF over GST control)
binding signal (SPI1): 1.1 fold enrichment (6-mer frequency, TF over GST control)
binding signal (FEV): 1.08 fold enrichment (6-mer frequency, TF over GST control)
binding signal (SPDEF): 1.16 fold enrichment (6-mer frequency, TF over GST control)
binding signal (ELF5): 1 fold enrichment (6-mer frequency, TF over GST control)

TCTGGA
binding signal (ERG): 1.04 fold enrichment (6-mer frequency, TF over GST control)
binding signal (SPI1): 1.01 fold enrichment (6-mer frequency, TF over GST control)
binding signal (FEV): 1.08 fold enrichment (6-mer frequency, TF over GST control)
binding signal (CRX): 1.72 fold enrichment (6-mer frequency, TF over GST control)

CTCGGG
binding signal (ERG): 1.03 fold enrichment (6-mer frequency, TF over GST control)

AGAACA
binding signal (ERG): 1.01 fold enrichment (6-mer frequency, TF over GST control)
binding signal (CRX): 1.22 fold enrichment (6-mer frequency, TF over GST control)
binding signal (SPDEF): 1.03 fold enrichment (6-mer frequency, TF over GST control)

GCCGCT
binding signal (ERG): 1.07 fold enrichment (6-mer frequency, TF over GST control)
binding signal (SPI1): 1.12 fold enrichment (6-mer frequency, TF over GST control)
binding signal (FEV): 1.05 fold enrichment (6-mer frequency, TF over GST control)
binding signal (CRX): 1.02 fold enrichment (6-mer frequency, TF over GST control)
binding signal (ELF5): 1.03 fold enrichment (6-mer frequency, TF over GST control)

ACAGCC
binding signal (ERG): 1.02 fold enrichment (6-mer frequency, TF over GST control)
binding signal (FEV): 1.02 fold enrichment (6-mer frequency, TF over GST control)
binding signal (SPDEF): 1.02 fold enrichment (6-mer frequency, TF over GST control)
binding signal (ELF5): 1.03 fold enrichment (6-mer frequency, TF over GST control)

GTTTGC
binding signal (SPI1): 1.03 fold enrichment (6-mer frequency, TF over GST control)
binding signal (ELF5): 1.07 fold enrichment (6-mer frequency, TF over GST control)

GCACCT
binding signal (ERG): 1.07 fold enrichment (6-mer frequency, TF over GST control)
binding signal (SPI1): 1.05 fold enrichment (6-mer frequency, TF over GST control)
binding signal (FEV): 1.04 fold enrichment (6-mer frequency, TF over GST control)
binding signal (SPDEF): 1.09 fold enrichment (6-mer frequency, TF over GST control)

AGCTGA
binding signal (SPI1): 1.01 fold enrichment (6-mer frequency, TF over GST control)
binding signal (CRX): 1.11 fold enrichment (6-mer frequency, TF over GST control)

TCAGCT
binding signal (ERG): 1.06 fold enrichment (6-mer frequency, TF over GST control)
binding signal (SPI1): 1.04 fold enrichment (6-mer frequency, TF over GST control)
binding signal (CRX): 1.39 fold enrichment (6-mer frequency, TF over GST control)

CGGCCC
binding signal (FEV): 1 fold enrichment (6-mer frequency, TF over GST control)

ATGCGT
binding signal (SPI1): 1.03 fold enrichment (6-mer frequency, TF over GST control)
binding signal (FEV): 1.01 fold enrichment (6-mer frequency, TF over GST control)
binding signal (SPDEF): 1.07 fold enrichment (6-mer frequency, TF over GST control)
binding signal (ELF5): 1.03 fold enrichment (6-mer frequency, TF over GST control)

TCAGCC
binding signal (FEV): 1.04 fold enrichment (6-mer frequency, TF over GST control)
binding signal (CRX): 1.17 fold enrichment (6-mer frequency, TF over GST control)
binding signal (SPDEF): 1.03 fold enrichment (6-mer frequency, TF over GST control)

AGTTTT
binding signal (ELF5): 1.01 fold enrichment (6-mer frequency, TF over GST control)

GCCGCA
binding signal (FEV): 1.01 fold enrichment (6-mer frequency, TF over GST control)
